Data from article PMC5540273 (PLoS ONE, 2017).

How the values were obtained:
Conditions in all cases: concentration: 1 μM, replicates: in singlicate; n = 1
MET = test system: MET
MINK = test system: T1, MINK
T1 construct: gene MINK1

MKK7 = test system: MKK7
MKNK1 = test system: MKNK1
MKNK2 = test system: MKNK2
MLCK = test system: T2, MLCK
T2 construct: gene MYLK3

MLK1 = test system: T3, MLK1
T3 construct: gene MAP3K9

MLK2 = test system: MLK2
MLK3 = test system: MLK3
MRCKA = test system: MRCKA
MRCKB = test system: T4, MRCKB
T4 construct: gene CDC42BPB

MST1R = test system: MST1R
MST1 = test system: T5, MST1
T5 construct: gene STK4

MST2 = test system: T6, MST2
T6 construct: gene STK3

MST3 = test system: T7, MST3
T7 construct: gene STK24

MST4 = test system: MST4
MTOR = test system: MTOR
MUSK = test system: MUSK
MYLK2 = test system: MYLK2
MYLK4 = test system: MYLK4
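Further: KINOMEscan kinase panel screen.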

SMILES	%Inh (MET)	%Inh (MINK)	%Inh (MKK7)	%Inh (MKNK1)	%Inh (MKNK2)	%Inh (MLCK)	%Inh (MLK1)	%Inh (MLK2)	%Inh (MLK3)	%Inh (MRCKA)	%Inh (MRCKB)	%Inh (MST1R)	%Inh (MST1)	%Inh (MST2)	%Inh (MST3)	%Inh (MST4)	%Inh (MTOR)	%Inh (MUSK)	%Inh (MYLK2)	%Inh (MYLK4)
COc1cc2ncn(-c3cc(OCc4ccncc4Br)c(C(N)=O)s3)c2cc1OC [GW854278]	0%	44%	0%	15%	8%	0%	2%	17%	9%	0%	0%	74%	0%	23%	34%	24%	9%	4%	0%	70%
Nc1n[nH]c2ncc(-c3ccccc3)cc12 [SB-517081]	0%	11%	0%	53%	88%	0%	17%	0%	0%	3%	0%	41%	0%	0%	0%	0%	7%	28%	15%	61%
COc1cc2ncn(-c3cc(OCc4ccc(S(C)(=O)=O)cc4)c(C(N)=O)s3)c2cc1OC [GW869979]	9%	38%	6%	0%	12%	0%	4%	0%	0%	0%	0%	0%	0%	44%	7%	14%	6%	0%	0%	8%
COc1cc(OC)cc(-c2cc3cnc(N)nc3nc2NC(=O)NC(C)(C)C)c1	0%	9%	0%	0%	0%	0%	0%	0%	0%	0%	0%	0%	0%	1%	0%	0%	58%	0%	13%	11%
Cc1nnc(-c2ccc3ncn(-c4ccc(S(C)=O)cc4)c3c2)o1 (stereo not drawn)	0%	14%	12%	0%	20%	11%	0%	0%	0%	0%	0%	2%	0%	30%	50%	0%	8%	9%	11%	7%
O=c1cc(N2CCOCC2)nc2n(Cc3ccc(F)c(Cl)c3)ccn12 [GSK2297099]	0%	0%	0%	5%	1%	7%	0%	0%	0%	0%	0%	13%	0%	16%	0%	0%	12%	5%	0%	3%
CN1C(=O)C(Nc2ccccc2)=C(c2ccccc2)C1=O [SB-300079]	0%	17%	20%	0%	0%	9%	0%	34%	0%	6%	0%	0%	0%	0%	0%	0%	26%	0%	5%	28%
CCC(=O)c1c(-c2ccccc2)c2cc(Cl)ccc2c(=O)n1Cc1cc(S(C)(=O)=O)n(CC(F)F)n1	6%	0%	0%	0%	0%	0%	42%	0%	0%	0%	0%	31%	0%	0%	0%	0%	7%	0%	47%	1%
COc1ccc(-c2cc3c(C)nc(N)nc3n([C@H]3CC[C@H](O)CC3)c2=O)cn1	0%	0%	0%	0%	0%	0%	0%	0%	0%	0%	30%	0%	0%	0%	2%	0%	99%	0%	4%	0%
O=C(Nc1n[nH]c2nc(-c3ccccc3)c(Br)cc12)C1CC1 [SB-708998]	0%	6%	0%	7%	1%	21%	0%	18%	22%	0%	0%	100%	18%	7%	0%	0%	16%	0%	95.7%	0%
COc1cc2ncn(-c3cc(OCc4ccncc4)c(C(N)=O)s3)c2cc1OC [GSK336313]	0%	15%	19%	5%	2%	0%	0%	0%	19%	0%	0%	34%	0%	0%	0%	0%	28%	93.6%	21%	36%
Cl.NS(=O)(=O)c1cccc(Nc2cc(-c3ccc(F)cc3)n[nH]2)c1 [GW824645]	0%	57%	19%	8%	0%	29%	0%	4%	0%	0%	0%	0%	29%	14%	0%	9%	39%	0%	9%	12%
CCCNC(=O)Nc1ccc(Oc2ncnc3ccn(C)c23)cc1	8%	1%	0%	23%	0%	0%	6%	6%	0%	3%	0%	12%	0%	0%	4%	0%	8%	0%	11%	21%
CCC(=O)c1c(-c2ccccc2)c2cc(Cl)ccc2c(=O)n1Cc1cc(C(=O)NC2CC2)n(C)n1	0%	0%	25%	0%	11%	5%	0%	15%	0%	8%	0%	37%	12%	0%	0%	0%	12%	2%	0%	0%
CCc1ccc(-c2ccc3c(c2)-c2nn(C)cc2S(=O)(=O)N3C)cc1	0%	41%	16%	37%	0%	28%	1%	29%	11%	0%	0%	0%	0%	0%	0%	0%	23%	1%	0%	6%
Nc1ncnc2c1ncn2-c1ccc(Cl)cc1 [AH2635]	0%	0%	0%	26%	24%	0%	0%	18%	15%	0%	0%	17%	2%	0%	0%	0%	11%	0%	14%	8%
O=C(Nc1n[nH]c2nc(-c3ccccc3)c(Cl)cc12)C1CC1 [SB-734909]	0%	28%	0%	17%	8%	26%	0%	0%	0%	0%	6%	0%	12%	50%	0%	37%	19%	19%	93.2%	33%
Cc1ccccc1COc1cc(-n2cnc3cc(Cl)ccc32)sc1C(N)=O [GW813349]	24%	35%	0%	2%	0%	0%	11%	9%	0%	29%	0%	0%	0%	12%	0%	0%	18%	0%	0%	24%
CN(C)c1cc(-c2ccc3c(N)n[nH]c3c2)nc(N)n1 [GSK2219329]	0%	0%	0%	0%	9%	0%	3%	0%	3%	0%	0%	18%	1%	0%	5%	0%	1%	0%	9%	0%
CCS(=O)c1ccc(-c2coc3ccc(-c4nnc(C)o4)cc23)cc1 (stereo not drawn)	0%	15%	23%	17%	1%	0%	0%	7%	15%	0%	0%	15%	33%	0%	17%	0%	2%	0%	5%	4%
CCC(=O)c1c(-c2ccccc2)c2cc(Cl)ccc2c(=O)n1Cc1ccc(C(=O)O)cc1	0%	0%	0%	0%	0%	0%	0%	0%	0%	0%	0%	6%	0%	0%	0%	0%	0%	0%	0%	0%
